What all share (assay): NCI-60 one-dose screen, 48 h (100 = growth as untreated, 0 = no growth, -100 = all killed)
What all share (settings): 10 µM unless noted

Assay [1] concerns DU-145 prostate.
The subject of assay [2] is K-562 leukemia.
In assay [3] the test system is MALME-3M melanoma.
Assay [4] relates to MDA-MB-231 breast.
The test system of assay [5] is RXF 393 renal.
Assay [6] has as its system SF-268 CNS.
Assay [7] concerns SF-295 CNS.
Assay [8] has as its system SF-539 CNS.
The subject of assay [9] is UACC-257 melanoma.
For assay [10], the system named is M14 melanoma.
Assay [11] has as its system HCT-15 colon.
Assay [12] has as its system HT29 colon.
In assay [13] the test system is SNB-75 CNS.
Assay [14] concerns SNB-19 CNS.
Assay [15] relates to PC-3 prostate.
Assay [16] deals with SK-MEL-5 melanoma.
The subject of assay [17] is UACC-62 melanoma.
The subject of assay [18] is LOX IMVI melanoma.
Assay [19] concerns SK-MEL-28 melanoma.
The test system of assay [20] is U251 CNS.

About 83,000 compounds went through this panel and 20% of them were active in at least one assay; those are over-represented in the sample as a whole.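 Assay: single dose, 48 h. Readout: percent growth (0 = no net growth; negative = cell death). Active: <10.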 A number with no mark means an inactive call. Calls of active or inactive are those of the source.

Take `O=S(=O)(Nc1ccc(Cl)cc1Cl)c1ccc(-c2cnc(C3CC3)o2)cc1`: the growth in assay [1] is 8.88% (active); in [2], 10.9%; in assay [3], 37.7%; in assay [4] it was 44.2%; in assay [5] it was -10.7% (active); in assay [6], 53.6%. The growth is 1.37% (active) in assay [7]; -13.5% (active) in assay [8]; 55.4% in assay [9]; 10.8% in [10]; 24.3% in assay [11]; 1.27% (active) in assay [12]. Also, the growth was 5.51% (active) in assay [13]; 43.6% in assay [14]; 28.1% in [15]; 8.59% (active) in assay [16]; 35.3% in assay [17]; 43.3% in assay [18]. Besides, the growth in assay [19] is 55.3%.
For `CCN(CC)CC(C)Nc1ccc([N+](=O)[O-])c2sc3ccccc3c(=O)c12` (stereo not given), the growth was 27.6% in assay [1]; -14.2% (active) in assay [2]; -6.6% (active) in assay [3]; 51.5% in assay [4]; 32.4% in [5]; 27.3% in assay [6]. Further, the growth in assay [7] is 25%; in assay [8], 29.5%; in assay [9], -10.4% (active); in [10], 44.9%; in assay [11], 23.6%; in assay [12] it was 12%. The growth in assay [13] was 36.3%; in assay [20] it was 28.4%; in assay [15] it was 14.6%; in assay [16], 5.5% (active); in [17], 33.5%; in assay [18], 14.7%.
With `O=C1C(=O)N(CCCCn2cc(CO)nn2)c2ccccc21`, the growth in [1] is 108%; in assay [2], 98.4%; in [3] it was 97.7%; in assay [4] it was 98.2%; in assay [5] it was 99.7%; in [6], 101%. The growth in assay [7] is 102%; in assay [8], 101%; in [9] it was 105%; in [10], 94.5%; in assay [11], 102%; in [12] it was 103%. For the same compound, the growth was 72.3% in [13]; 99.5% in [14]; 98.3% in assay [15]; 101% in [16]; 99.3% in [17]; 92.1% in assay [18]. In assay [19], the growth is 109%.
Consider `CCCCCCCCCCCCCCCC(=O)OCC1OC(n2cnc3c(=S)nc(N)[nH]c32)C(OC(=O)CCCCCCCCCCCCCCC)C1OC(=O)CCCCCCCCCCCCCCC` (stereo not given), for which the growth is 39.8% in [1]; 15.9% in assay [2]; 82.6% in [3]; 47.4% in assay [4]; 164% in assay [5]; 67.2% in [6]. In addition, the growth in assay [7] is 21.1%; in assay [8], 79.9%; in [9], 88.7%; in assay [10], 34.1%; in assay [11] it was 55.1%; in assay [12], 37.7%. The growth in [13] was 78.2%; in assay [20] it was 83.7%; in assay [15], 78.8%; in assay [16], 96.7%; in assay [17], 31.7%; in assay [18], 21.7%. Besides, the growth in [19] is 130%.
Take `CCCCOc1ccc(NC(=O)n2nc(NC(C)=O)c3cc(NC(C)=O)ccc32)cc1`: the growth was 94.6% in assay [1]; 33.7% in [2]; 93.3% in assay [3]; 105% in assay [4]; 95.6% in assay [5]; 127% in assay [6]. In addition, the growth in [7] was 84%; in [8] it was 95%; in assay [9], 112%; in assay [10], 95.2%; in [11] it was 88.9%; in [12], 85.5%. For the same compound, the growth is 114% in assay [13]; 96.2% in assay [20]; 76.6% in assay [15]; 101% in [16]; 91.8% in assay [17]; 98.5% in [18]. Besides, the growth in [19] is 126%.
In the case of `O=C1C2CC=CCC2C(=O)N1CNc1ccc(Cl)cc1` (stereo not given), the growth in assay [1] was 106%; in [2] it was 84.6%; in assay [3] it was 87.6%; in assay [4], 92.8%; in assay [5], 92%; in [6] it was 96.9%. Besides, the growth in assay [7] was 106%; in assay [8] it was 86.5%; in [9], 101%; in assay [10], 94.2%; in assay [11] it was 89.6%; in assay [12], 96.3%. Moreover, the growth in [13] was 78.2%; in assay [20] it was 94.1%; in assay [15], 76.9%; in assay [16] it was 95%; in assay [17], 62.7%; in [18] it was 77%. In assay [19], the growth was 109%.
For the compound `O=C1OC2C(I)C3CC2C1C3c1ccccc1` (stereo not given), the growth in [1] is 107%; in assay [2] it was 104%; in [3], 136%; in [4], 96.8%; in assay [5], 113%; in assay [6], 106%. Also, the growth in assay [7] is 172%; in [8], 94.1%; in assay [9] it was 121%; in assay [10] it was 101%; in [11] it was 105%; in assay [12], 98.7%. Besides, the growth was 73.5% in assay [13]; 104% in [20]; 93.8% in assay [15]; 108% in assay [16]; 93.1% in assay [17]; 93.4% in assay [18]. In [19], the growth was 105%.
Turning to `OCC1C2C=CC(C2)C1CO` (stereo not given), the growth in assay [1] was 106%; in assay [2] it was 112%; in assay [3] it was 105%; in assay [4] it was 103%; in assay [5] it was 113%; in assay [6], 106%. The growth in [7] was 104%; in [8], 126%; in [9], 101%; in assay [10], 99.9%; in [11] it was 110%; in assay [12] it was 97.6%. For the same compound, the growth in assay [13] is 75.8%; in assay [20], 100%; in assay [15], 79.5%; in assay [16] it was 130%; in assay [17] it was 107%; in [18], 101%. Besides, in assay [19], the growth is 107%.
`CNC(=O)c1cc(Oc2ccc3nc(NC(=O)Nc4ccc(CN5CCOCC5)c(C(F)(F)F)c4)sc3c2)ccn1`: the growth in assay [1] was 31.5%; in assay [2] it was 5.93% (active); in [3] it was 8.17% (active); in assay [4], 28.8%; in assay [5], 44.6%; in [6], 34.9%. For the same compound, the growth in assay [7] was 11%; in [8], 16.5%; in assay [9], 18%; in assay [10] it was 23.2%; in assay [11], 24.5%; in assay [12], 45.3%. Moreover, the growth in assay [13] is 59.4%; in [20] it was 22.2%; in [15], 8.35% (active); in assay [16], -55.4% (active); in assay [17], 0.564% (active); in assay [18] it was 16.7%. The growth in assay [19] was 25.1%.

The record behind these values is PubChem BioAssay (NCI).
